Screens from PubChem BioAssay.
Shown are actives, neighbours in structure and some others; about 3.8% of the full set was active somewhere.
VDR inh – Inhibitors of the vitamin D receptor (VDR): qHTS; VDR-SRC2-3 peptide fluorescence polarization, 2 h; Vitamin D3 receptor (Homo sapiens), P11473; 0.93% of 400,000 active; AID 504847, 2011; Potency, µM, for inactives: max response, negative = inhibition, most hits filed as inhibitors; also: potency is read from the fitted curve at half-maximal effect; % is scaled to controls: 0 for no effect and ±100 for the full control effect
Target sequence (P11473 whole entry, looked up): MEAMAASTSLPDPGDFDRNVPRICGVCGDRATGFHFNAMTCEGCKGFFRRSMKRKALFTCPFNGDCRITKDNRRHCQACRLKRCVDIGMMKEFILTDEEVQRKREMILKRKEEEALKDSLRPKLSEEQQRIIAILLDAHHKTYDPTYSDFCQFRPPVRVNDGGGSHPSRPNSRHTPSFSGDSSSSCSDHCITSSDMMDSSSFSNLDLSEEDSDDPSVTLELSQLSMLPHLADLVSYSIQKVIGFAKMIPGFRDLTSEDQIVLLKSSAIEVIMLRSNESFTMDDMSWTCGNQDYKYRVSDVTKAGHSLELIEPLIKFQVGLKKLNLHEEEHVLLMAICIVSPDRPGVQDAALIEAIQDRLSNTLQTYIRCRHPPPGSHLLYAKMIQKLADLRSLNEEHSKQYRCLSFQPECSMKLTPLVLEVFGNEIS
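Reagent solutions, kept cold and dark, are dispensed first; compounds are then pinned in at 23 nl, plates briefly spun, and incubated 2 h at ambient temperature. Inhibition of VDR–SRC2-3 peptide binding is read by fluorescence polarization.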
MBNL1-CUG inh – qHTS Assay for Inhibitors of MBNL1-poly(CUG) RNA binding; 0.036% of 280,000 active; Muscleblind-like protein 1 (Homo sapiens), Q9NR56; TR-FRET MBNL1-His/biotin-(CUG)12 binding, 665/545 ratio; AID 2675, 2010; Potency, µM (doses to about 57.5 µM), for the others: at the top dose activity change, negative = inhibition, most hits filed as inhibitors; active = well fitted inhibition curve with a large enough effect in the signal ratio, with a control signal flat, not every such curve was filed as active; inconclusive = small, poorly fitted or top-dose-only effect, or effect the other way, or a change in a side signal; inactive = no such curve, though single readings can be large or run the other way; the % refers to the signal ratio; also: potency is read from the fitted curve at half-maximal effect; % is scaled to controls: 0 for no effect and ±100 for the full control effect
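TR-FRET readout: Ex 340 nm, 665/545 nm emission ratio, normalized to buffer-only (basal) and MBNL1-(CUG)12 controls. Complex of MBNL1-His with Biotin-(CUG)12, compounds 92 nM–58 uM, incubated 60 min at room temperature.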
KCNH2 3.1 block – qHTS for Inhibitors of KCHN2 3.1: Mutant qHTS | Potassium voltage-gated channel subfamily H member 2, brain isoform KCNH2 3.1 (human) | U2OS KCNH2 3.1, thallium flux FluxOr; hits give low values | activity change, % (tested at about 1.8 µM) | 0.95% of 340,000 active;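 active = maximum activity change below -70%; inconclusive = maximum activity change from -70% to -50%; inactive = maximum activity change above -50%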;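 also: thallium influx rate constant from kinetic fluorescence after stimulation buffer; % is scaled to controls: 0 for no effect and ±100 for the full control effect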
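Channel expression came from 3.1 mutant virus (1.77 x 10^8 /mL) applied to suspended U2OS cells for 4 h. Flux was tracked with FluxOr dye plus Red40 quencher, and kinetic rate constants normalized to controls.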
CBFb RUNX1 block – qHTS Assay for Compounds Blocking the Interaction Between CBF-beta and RUNX1 for the Treatment of Acute Myeloid Leukemia | Runt-related transcription factor 1 (Homo sapiens) + Core-binding factor subunit beta … | AlphaScreen CBFb-His/RUNX1-biotin binding, biochemical | Potency, µM (titrated, usually from 59.8 µM), inactives show at the top dose activity, negative = inhibition, most hits filed as inhibitors | 230,000 tested, under 10 active | AID 1477, 2009; also: % of control where 0% means no effect
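AlphaScreen binding: CBFb-His and RUNX1-biotin (30 nM each) preincubated 20 min, compound added for 15 min, then nickel and streptavidin beads for 90 min, all at room temperature. Disruption of the interaction by any mechanism counts as activity.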
hERG WT inh – qHTS for Inhibitors of KCHN2 3.1: Wildtype qHTS; 0.37% of 340,000 active; Voltage-gated inwardly rectifying potassium channel KCNH2 (Homo sapiens), Q12809; U2OS, BacMam KCNH2, thallium flux FluxOr; hits give low values; activity change, % at 1.84 µM;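 active = maximum activity change below -70%; inconclusive = maximum activity change between -70% and -50%; inactive = maximum activity change above -50%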; also: % is scaled to controls: 0 for no effect and ±100 for the full control effect
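U2OS cells transduced with wild-type KCNH2 virus are loaded with FluxOr dye for 45 min, and thallium flux is measured in kinetic reads before and after stimulation buffer. Rate constants are normalized to DMSO controls.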
PLK1 PBD inh – qHTS for Inhibitors of PLK1-PDB (polo-like kinase 1 - polo-box domain): Primary Screen; Potency, µM, for inactives: max response, negative = inhibition, actives largely listed as inhibitors; 2.8% of 360,000 active; Serine/threonine-protein kinase PLK1 (Homo sapiens), P53350; AID 720504, 2013; Plk1 PBD binding of FITC phosphopeptide, fluorescence polarization; also: potency is read from the fitted curve at half-maximal effect; series mostly up to about 57 µM; % is scaled to controls: 0 for no effect and ±100 for the full control effect; nearly all actives have a fitted effect of over 65% in size
* = called active by the depositor; i = inactive; ? = inconclusive; . = no result shown. Unless noted, calls follow the shape of the dose curve; as a rule, active = well fitted curve in the direction sought with a large enough effect; inconclusive = small, poorly fitted or top-dose-only effect, or another doubt; inactive = no such curve, though single readings can be large; an effect the other way counts as inactive or inconclusive.

SMILES	VDR inh	MBNL1-CUG inh	KCNH2 3.1 block	CBFb RUNX1 block	hERG WT inh	PLK1 PBD inh
COc1ccc(C(=S)N2CCN(c3ccccc3Cl)CC2)cc1OC	?	4%	5	17%	-12	9.5µM*
C[C@@H]1CCC(=O)N(C[C@@H](C)CSc2ccc(Br)cc2)CC1	-10%	.	-113*	.	-1	-7%
CC(C)(C)c1ccc(CS(=O)(=O)CC(O)CN2CCCC2=O)cc1 (centres undefined)	-17%	1%	12	.	11	34µM*
COc1cccc2cc3c(=O)n(-c4ccccc4)nc-3oc12	-25%	-9%	-3	-4%	-3	30µM*
CCC(C)NC(=O)C1c2ccccc2C(=O)N1Cc1cc(OC)ccc1OC (centres undefined)	-11%	3%	-3	-2%	3	3%
CCCN1C2CCCC1CC(NC(=O)Nc1ccc(C(C)C)cc1)C2 (centres undefined)	-12%	18%	-74*	7%	-10	1%
Cc1nc(SCc2ccccc2Cl)c(C#N)c(C)c1C	3%	.	.	.	.	.
CCCc1cc(=O)oc2c3c(ccc12)OCN(Cc1ccc(OC)cc1)C3	17%	.	.	.	.	.
N#C/C(=C\c1ccc(OCc2ccc(Br)cc2)cc1)C(=O)Nc1cccc(C(=O)O)c1	?	-17%	-13	.	9	21µM*
Cc1noc(C)c1COc1ccc(C(=O)Nc2ncccc2O)cc1	10%	.	2	.	7	-1%
Cc1ccc(S(=O)(=O)N(C(=O)c2ccncc2)c2ccc(OC(=O)c3ccncc3)c3ccccc23)cc1	?	4%	-14	-5%	-2	9.5µM*
S=C(NCc1ccccc1)N1CCN(c2ccccc2)CC1	1%	2%	-74*	3%	0	-3%
COc1cc(OC)c(NC(=O)CSC2=Nc3ccccc3N=C(c3ccc(F)cc3)C2)cc1Cl	8%	.	.	.	.	.
CC(C)(C)c1ccc(C(=S)N2CCN(c3ccccc3)CC2)cc1	?	.	7	-5%	-6	24µM*
COCC(O)CNc1ccccc1 (centres undefined)	?	.	-14	12%	2	24µM*
O=c1cc(NCCc2ccccc2)c2ccccc2o1	-14%	-3%	10	2%	7	24µM*
CCOC(=O)C1CCN(CCC(=O)Nc2ccccc2Cl)CC1	3%	-9%	-18	8%	18	24µM*
Cc1ccc(S(=O)(=O)NC(=O)NC2CCCC2)cc1	2%	.	.	.	.	.
O=C(Nc1ccccc1)c1ccc(Nc2c([N+](=O)[O-])cc([N+](=O)[O-])c3ccccc23)cc1	10%	1%	-12	-7%	3	-3%
C[C@H](NC(=O)Cc1ccccc1)C(=O)N1CCC2(CC1)NCCc1[nH]cnc12	-12%	-4%	34	.	12	27µM*
Cc1ccccc1OCC(O)Cn1c(Br)nc2c1c(=O)[nH]c(=O)n2C (centres undefined)	-3%	.	16	-4%	-24	1%
O=C(/C=C\Nc1ccc2c(c1)OCO2)c1ccc2c(c1)OCO2	?	4%	-28	-3%	-33	11µM*
COC(=O)C1c2ccccc2-c2ccccc21	9%	-2%	15	3%	-4	-10%
Cn1c2ccccc2c(=O)c2cc(C#Cc3ccccn3)ccc21	?	23%	.	.	.	-1%
CCN1CCN(C(=S)NCCOC)CC1	-18%	-1%	22	4%	-3	30µM*
SMILES	VDR inh	MBNL1-CUG inh	KCNH2 3.1 block	CBFb RUNX1 block	hERG WT inh	PLK1 PBD inh
O=C(NCSc1ccccc1)c1ccccc1	-7%	.	7	.	10	24µM*
O=C(CSc1nc(-c2ccc(F)cc2)nc2c1Cc1ccccc1O2)Nc1ccc(C(=O)O)cc1	-14%	3%	5	?	-10	15µM*
COc1ccc(CC(=O)NNc2ncnc3c2cnn3Cc2ccccc2)cc1OC	-21%	.	-2	2%	-3	27µM*
O=C(O)C(Cc1ccccc1)N1C(=O)/C(=C/c2cccs2)SC1=S (centres undefined)	79µM*	0%	2	?	8	?
COCc1nnc(NC(=O)c2cc(Cl)ccc2OC)s1	18%	-8%	10	?	6	30µM*
Cc1[nH]c(=O)[nH]c(=O)c1Sc1ccccc1[N+](=O)[O-]	-9%	?	15	.	-2	21µM*
O=C(COCc1cc(-c2ccc3c(c2)OCO3)on1)Nc1cc(Cl)ccc1O	2%	.	.	.	.	.
CCCCC1(C)OC(=O)C(=Cc2ccc(SC)cc2)C(=O)O1 (centres undefined)	10%	-8%	9	0%	-4	2.4µM*
CC1CCCCN1CC(=O)Nc1ccc(Oc2ccccc2)cc1 (centres undefined)	-15%	-4%	-89*	6%	12	-12%
COc1ccc(CC2(CO)CCN(Cc3cccn3-c3ccccn3)CC2)cc1	-16%	-6%	-108*	-2%	?	-14%
CCOc1ccc(-n2c(Cc3ccccc3)nnc2SCc2nc(-c3cccs3)no2)cc1	-6%	.	.	.	.	.
Cc1ccc2c(c1)N(C(=O)CCC(=O)NCCN1CCOCC1)CCO2	-8%	-11%	23	.	-3	-5%
CCCCC(=O)/C=C/n1c(=S)oc2ccccc21	13µM*	.	.	4%	30	?
CN(C(=O)COC(=O)CSc1ccc([N+](=O)[O-])cc1)C1CCS(=O)(=O)C1 (centres undefined)	6%	.	24	.	0	-12%
COc1ccccc1C(=O)N/C(=C\c1ccc(Br)cc1)C(=O)NCC(=O)O	-14%	.	-6	1%	16	-10%
COc1cc(C(=O)NC2CC(C)(C)Cc3c2cnn3-c2ccccc2)cc(OC)c1OC (centres undefined)	?	-3%	-15	.	5	30µM*
Cc1nc(SCC(=O)N2CCCC2=O)c2c(C)c(C)sc2n1	.	.	10	.	-90*	-25%
Cc1ccc(C)c(Cn2c(=O)c3c(nc4n3CCN4c3ccccc3)n(C)c2=O)c1	2%	.	.	.	.	.
